Bioassay records (PubChem)
CHRM1 PAM: human M1 muscarinic receptor positive allosteric modulators, primary screen, CHO-K1 cells, Fluo-8 calcium fluorescence, 1536-well. activation, % at 3 µM. actives 0.088% (n = 360,000). CHO-K1 hM1, ACh EC20; 0% = ACh EC20, 100% = maximal ACh; in the data active = activation above about 19%, passing the limit was not always enough
Target sequence (P11229 whole entry, looked up): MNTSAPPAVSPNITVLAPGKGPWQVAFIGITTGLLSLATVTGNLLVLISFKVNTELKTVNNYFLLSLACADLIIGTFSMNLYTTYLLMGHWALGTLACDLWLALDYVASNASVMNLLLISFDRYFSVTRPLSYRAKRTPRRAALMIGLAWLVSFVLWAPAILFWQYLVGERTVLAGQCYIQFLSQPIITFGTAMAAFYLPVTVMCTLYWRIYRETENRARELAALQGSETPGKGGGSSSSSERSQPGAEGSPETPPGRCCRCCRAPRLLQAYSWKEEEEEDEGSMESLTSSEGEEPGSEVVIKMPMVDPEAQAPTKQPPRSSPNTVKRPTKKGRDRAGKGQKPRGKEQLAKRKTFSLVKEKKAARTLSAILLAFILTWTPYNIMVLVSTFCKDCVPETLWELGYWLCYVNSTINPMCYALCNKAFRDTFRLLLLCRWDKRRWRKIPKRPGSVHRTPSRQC
CHO-K1 Ca antag: nonselective inhibitor or artifact in parental CHO-K1 cells; ATP-induced calcium, Fluo-8 fluorescence; actives 0.6% (n = 360,000); AID 602250; inhibition, % at 3 µM;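 active = inhibition above a per-plate cutoff, the plate's mean sample inhibition plus 3 SD, cut at about 24% in these data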;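 also: 0% = DMSO plus EC80 ATP and 100% = DMSO alone without ATP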
CHRM1 antagonist: human M1 muscarinic receptor antagonists, primary screen, CHO-K1 cells, Fluo-8 calcium fluorescence, 1536-well; Muscarinic acetylcholine receptor M1 (Homo sapiens), P11229; CHO-K1 hM1, ACh EC80 antagonist; inhibition, % at 3 µM; actives 1.3% (n = 360,000);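 active = percent inhibition above its own plate's cutoff, namely the mean of that plate's compound wells plus 3 SD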;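 also: peak over basal fluorescence ratio during 140 s after agonist addition; 0% = ACh EC80 plus DMSO and 100% = DMSO alone without agonist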
CHO-K1 Ca ag: counter-screen for M1 agonists: effect in parental CHO-K1 cells; Fluo-8 calcium fluorescence; scaled to maximal ATP response, vehicle zero; activation, % at 3 µM; actives 0.48% (n = 360,000); AID 602248, 2012; in the data active = activation above about 15%;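 also: untransfected CHO-K1 host cells lacking M1 receptor as counterscreen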
M1 ag: human M1 muscarinic receptor agonists, primary screen, Fluo-8 calcium fluorescence, CHO-K1 cells, HTS; Muscarinic acetylcholine receptor M1 (Homo sapiens), P11229; actives 0.33% (n = 360,000); activation, % at 3 µM; CHO-K1 hM1, agonist mode; 0% DMSO, 100% acetylcholine EC100;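 active = activation above the run's mean compound activation plus 3 SD, cut at about 16% in these data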;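 also: peak over basal fluorescence ratio within a 140 s kinetic read after compound addition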
CHO-K1 Ca PAM: nonselective calcium activators in parental CHO-K1 cells, primary screen, counter-screen for M1 PAM project, cell-based, Fluo-8 calcium fluorescence, full deck, 1536-well | ATP EC20; 0% at ATP EC20, 100% at ATP max | activation, % at 3 µM | actives 0.02% (n = 360,000) | AID 602247, 2012;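 active = activation above the run cutoff, the mean activation of all test compounds plus 3 SD, cut at about 40% in these data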;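 also: peak over basal fluorescence ratio in a 140 s read after ATP addition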
* = called active by the depositor. This is a sample that favours compounds with a hit; in the whole collection about 2.3% have one here.

SMILES	CHRM1 PAM	CHO-K1 Ca antag	CHRM1 antagonist	CHO-K1 Ca ag	M1 ag	CHO-K1 Ca PAM
O=C(OCC(=O)N(Cc1ccccc1)Cc1ccccc1)c1ccccc1NCCO	-8	10	21*	6	0	-4
CC(C)CCN1CCN(CC(c2ccccc2)c2ccccc2)CC1CCO (stereo unspecified)	-33	-10	35*	0	-13	16
CNc1ncnc2c1ncn2[C@H]1CN(Cc2ccco2)C[C@@H](CO)O1	9	-1	-13	0	0	5
Cc1ccc(-c2nc3ncccc3o2)cc1NC(=O)c1cc2ccccc2o1	-8	-3	0	0	-4	10
Cc1ccnc2nc(C(=O)OCC(=O)NC3CCCC(C)C3C)nn12 (stereo unspecified)	30*	-16	-23	-1	1	-4
OCC1(Cc2ccc(Cl)cc2)CCN(Cc2ccc(Oc3ncccn3)cc2)CC1	-32	-12	44*	1	-14	10
O=C(Cc1ccccc1)Nc1scc(-c2ccccc2)c1C(=O)N1CCOCC1	9	-11	-11	1	-1	23
O=C(CSc1nc(-c2ccco2)cc(C(F)(F)F)n1)NC1CCCC1	-2	24*	-3	2	3	5
CCn1cc(C(=O)OCC(=O)c2cc(C)n(-c3ccc(OC(F)F)cc3)c2C)c(=O)c2ccc(C)nc21	7	-9	-5	0	-8	20
COc1ccc(-c2csc(NC(=O)c3ccccc3NS(=O)(=O)c3ccc(F)c(F)c3)n2)cc1	-16	23	43*	15*	2	-14
Cc1cc(C)cc(NC(=O)CN2CCCN(S(=O)(=O)c3ccc(Br)s3)CC2)c1	-6	-18	8	1	-7	8
Cc1nc(SCC(=O)NC2CCS(=O)(=O)C2)c2c3c(sc2n1)CCCC3 (stereo unspecified)	-11	12	26*	0	-1	-28
COc1ccc(S(=O)(=O)N2CCOC2CNC(=O)C(=O)NCc2ccc3c(c2)OCO3)cc1 (stereo unspecified)	5	-20	-8	7	-2	18
CN(C)Cc1ccc(F)cc1Sc1ccc(Cl)cc1Cl	-22	-7	52*	-1	-10	5
CCOC(=O)c1[nH]c(C)c(C(=O)N2CCN(C(=O)OCC)CC2)c1CC	1	26*	4	0	0	-12
COc1ccc(Br)cc1CN1CCC(N2CCCC2)CC1	-17	-12	5	1	-10	19
O=C(NCCC1CCCCN1S(=O)(=O)c1ccccc1)C(=O)Nc1ccc(F)cc1F (stereo unspecified)	11	-1	-8	0	-4	2
COc1ccccc1/C=C/CN1CCCC(CO)(Cc2cccc(Cl)c2)C1 (stereo unspecified)	-17	12	56*	3	0	-16
O=C(c1ccc(S(=O)(=O)Nc2ccc(F)cc2)cc1)N1CCN(c2ccccn2)CC1	-20	10	37*	17*	0	-12
O=S(CC(O)(c1ccccc1)c1ccccc1)CC(O)(c1ccccc1)c1ccccc1	5	2	2	0	-2	4
CC(OC(=O)CC1CC2CCC1C2)C(=O)Nc1cccc(S(=O)(=O)N2CCOCC2)c1 (stereo unspecified)	24*	7	-26	1	6	3
O=C(NCC1CCCCC1)c1ccc2sc([C@H]3C[C@H](O)[C@@H](CO)O3)nc2c1	8	35*	-8	2	-2	-13
COc1ccc(/C=N/Nc2nc(-c3cccnc3)nc3ccccc23)cc1OC	-16	2	26	5	0	1
O=[N+]([O-])c1ccc(N2CCN(C(=S)NC3CCCCC3)CC2)cc1	-21	9	21*	9	2	4
O=C1CCCN2N=C(SCC(=O)Nc3cccc(Cl)c3)SC2=N1	-8	1	9	16*	0	-1
SMILES	CHRM1 PAM	CHO-K1 Ca antag	CHRM1 antagonist	CHO-K1 Ca ag	M1 ag	CHO-K1 Ca PAM
O=C(NCc1ccccc1)C1CC(=O)N(c2ccc(OCC(=O)N3CCOCC3)cc2)C1 (stereo unspecified)	9	-16	-11	1	-4	10
CN(CC(=O)Nc1ccc(Cl)cc1)C(=O)COc1ncnc2ccccc12	-4	-5	3	0	-5	-21
CCOC(=O)c1sc(NC(=O)Cn2nnc3sc4c(c3c2=O)CCC(C(C)(C)C)C4)nc1C (stereo unspecified)	4	26*	-11	-1	-3	-12
O=c1oc2ccc3ccccc3c2cc1-c1nnc(-c2ccccc2)o1	-3	3	2	0	-5	-3
CN(c1cccc(NC(=O)c2ccc(N(C)S(=O)(=O)c3ccccc3)cc2)c1)S(C)(=O)=O	-35	24*	28*	16*	-5	-12
COCCCNC(=S)Nc1cc(C)c(C)cc1C	-23	-11	62*	1	-8	26
CCCC(C)C(=O)Nc1ncc(S(=O)(=O)c2ccc([N+](=O)[O-])cc2)s1 (stereo unspecified)	-5	14	28	36*	40*	6
C=CCNC(=O)c1cc(-c2ccncc2)nc2c(C)cc(C)cc12	-4	0	4	3	-1	-7
CCn1cc(/C=N/NS(=O)(=O)c2ccc(OC)cc2)c(C)n1	14	15	-34	1	21*	-8
COc1ccc(N2CCN(C(CNC(=O)CC(C)(C)C)c3ccc4c(c3)OCO4)CC2)cc1 (stereo unspecified)	-38	-15	31*	1	-13	-16
N#Cc1ccc(OCC(=O)Nc2ccc(S(=O)(=O)N3CCOCC3)cc2)cc1	-7	-2	-1	3	-2	0
NC(=S)N=Nc1c(O)n(Cc2ccccc2)c2ccccc12	8	-1	-5	2	-5	25
COc1cccc(OCc2cc(C(=O)N3CCC(c4ccncc4)CC3)no2)c1	-10	19	23	12	0	-11
C#CCNC(=O)C1=C[C@@H](c2ccc(Br)cc2)C[C@@H](OCCCCO)O1	10	-10	-3	0	-4	2
OCCN1CCN(c2ncnc3c2ncn3[C@H]2CN(Cc3cccnc3)C[C@@H](CO)O2)CC1	4	27*	-10	0	-3	-11
CCOCCCNC(=O)c1c(C)[nH]c(C(=O)OCC)c1C	3	10	-1	0	-4	1
